Test results from the supplement of paper PMC6522484.
± gives the standard deviation of the averaged measurements.

The compounds below were run on HCT116 (assay: cell viability (CellTiter-Glo) relative to plate median (fraction of plate median); higher = more viable cells). Details: 10 µM; treatment time 24 h; reporter: TCF4/Wnt.
Summary of the method: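 Kinase inhibitor library compounds were added at a final 10 µM for 24 h to colorectal cancer cells in 384-well plates, 24 h after seeding. The cells stably expressed lentiviral TCF/Wnt firefly luciferase reporters. Firefly luciferase and CellTiterGlo luminescence came from parallel plates, and each well was normalised to its plate median (webcellHTS2, additive, untransformed), averaged over two independent replicates.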

Point of comparison: `C#Cc1cccc(Nc2ncnc3cc(OCCOC)c(OCCO)cc23)c1` [OSI-420 (Desmethyl Erlotinib)], cell viability 1.075 ± 0.0071. Against it:
- O=C(O)c1ccc(Nc2ncc3c(n2)-c2ccc(Cl)cc2C(c2c(F)cccc2F)=NC3)cc1 — lower, 0.982 ± 0.0042
- O=C(c1ccc(/C=C/c2n[nH]c3ccccc23)cc1)N1CCNCC1 — lower, 0.944 ± 0.093
- Cc1[nH]c(/C=C2\C(=O)Nc3ccc(S(=O)(=O)N(C)c4cccc(Cl)c4)cc32)c(C)c1C(=O)N1CCN(C)CC1 — within error, 1.09 ± 0.13
- Nc1cc(C(F)(F)F)c(-c2cc(N3CCOCC3)nc(N3CCOCC3)n2)cn1 — lower, 0.56 ± 0.069
- COC(=O)Nc1ccc(-c2nc(N3CCOCC3)c3cnn(C4CCN(Cc5cccnc5)CC4)c3n2)cc1 — lower, 0.759 ± 0.059
- Fc1cc(-c2cccc3ncc(-c4cnn(C5CCNCC5)c4)nc23)cc(F)c1CN1CCOCC1 — within error, 1.01 ± 0.055
- COCC(=O)NC/C=C/c1ccc2ncnc(Nc3ccc(Oc4ccc(C)nc4)c(C)c3)c2c1 — within error, 1.06 ± 0.014
- COc1cc2ncnc(Nc3cccc(Br)c3)c2cc1OC — within error, 1.06 ± 0.086
- Nc1ccc(-c2ccc3ncc4ccc(=O)n(-c5cccc(C(F)(F)F)c5)c4c3c2)cn1 [Torin 2] — lower, 0.681 ± 0.085
- Oc1cccc(-c2nc(N3CCOCC3)c3oc4ncccc4c3n2)c1 — lower, 0.862 ± 0.15
- Cc1cccc(-c2[nH]c(C(C)(C)C)nc2-c2ccc3nccnc3c2)n1 — higher, 1.17 ± 0.028
- Cc1ncc(-c2ccnc(Nc3ccc(S(C)(=O)=O)cc3)n2)n1C(C)C — within error, 0.766 ± 0.3
- CN1CCN(c2nc(C3=C(c4c[nH]c5ccccc45)C(=O)NC3=O)c3ccccc3n2)CC1 [Sotrastaurin (AEB071)] — within error, 1.03 ± 0.13
- C[C@@H](N)[C@H]1CC[C@H](C(=O)Nc2ccncc2)CC1 — within error, 1.09 ± 0.021
- CC(C)(C)c1cc(/C=C(\C#N)C(N)=S)cc(C(C)(C)C)c1O [Tyrphostin AG 879 (AG 879)] — within error, 0.979 ± 0.1
- c1cncc(CN2CCC(n3ncc4c(N5CCOCC5)nc(-c5ccc6[nH]ccc6c5)nc43)CC2)c1 — lower, 0.858 ± 0.052
- CCS(=O)(=O)c1cccc(-c2cc(C(=O)NC3CCN(C)CC3)c(C)c3[nH]c4ncc(C)cc4c23)c1 — lower, 0.522 ± 0.23
- COC(=O)c1ccc2c(C(=Nc3ccc(N(C)C(=O)CN4CCN(C)CC4)cc3)c3ccccc3)c(O)[nH]c2c1 [BIBF1120 (Vargatef)] — within error, 1.06 ± 0.028
- Cc1csc(-c2nnc(Nc3ccc(Oc4ncccc4-c4ccnc(N)n4)cc3)c3ccccc23)c1 — higher, 1.16 ± 0.071
- CCc1cc(Nc2nccc(-c3c(-c4ccc(OC)c(C(=O)Nc5c(F)cccc5F)c4)nc4ccccn34)n2)c(OC)cc1N1CCC(N2CCN(S(C)(=O)=O)CC2)CC1 — within error, 1.1 ± 0.028
- CN1CCN(c2ccc3nc(-c4c(N)c5c(F)cccc5[nH]c4=O)[nH]c3c2)CC1 [Dovitinib (TKI-258)] — lower, 0.748 ± 0.27
- c1ccc2c(-c3cnn4cc(-c5ccc(N6CCNCC6)cc5)cnc34)ccnc2c1 — lower, 0.62 ± 0.14
- O=C1NC(=O)/C(=C\c2ccc3nccnc3c2)S1 — within error, 1.04 ± 0.042
- COc1cc2nccc(Oc3ccc(NC(=O)NC4CC4)c(Cl)c3)c2cc1C(N)=O [E7080 (Lenvatinib)] — within error, 1.06 ± 0.11
- CC(C)(C)c1cnc(CSc2cnc(NC(=O)C3CCNCC3)s2)o1 — lower, 0.786 ± 0.17
- CCS(=O)(=O)Nc1ccc2c(c1)/C(=C(/Nc1ccc(CN3CCCCC3)cc1)c1ccccc1)C(=O)N2 [Hesperadin] — lower, 0.556 ± 0.2
- CNC(=O)c1cc(Oc2ccc(NC(=O)Nc3ccc(Cl)c(C(F)(F)F)c3)c(F)c2)ccn1 [Regorafenib (BAY 73-4506)] — lower, 1 ± 0.024
- CCc1cc2c(cc1N1CCC(N3CCOCC3)CC1)C(C)(C)c1[nH]c3cc(C#N)ccc3c1C2=O — within error, 1.18 ± 0.26
- CCC[C@H](NC(=O)/C(C#N)=C/c1cccc(Br)n1)c1ccccc1 — lower, 0.13 ± 0.066
- COc1cc2c(Nc3ccc(NC(=O)c4ccccc4)cc3)ncnc2cc1OCCCN1CCOCC1 — lower, 1.01 ± 0.041
- O=C(NOCC(O)CO)c1cc(Br)c(F)c(F)c1Nc1ccc(I)cc1F (configuration not stated) — lower, 0.891 ± 0.047
- O=C(NC1CCNCC1)c1n[nH]cc1NC(=O)c1c(Cl)cccc1Cl — lower, 0.793 ± 0.16
- CC[C@H](Nc1ncnc2[nH]cnc12)c1nc2cccc(F)c2c(=O)n1-c1ccccc1 — within error, 1.11 ± 0.042
- C=CC(=O)Nc1ccc2ncnc(Nc3ccc(OCc4cccc(F)c4)c(Cl)c3)c2c1 — lower, 0.998 ± 0.017
- COc1ccc(COc2cc3oc(=O)c4cc(C(C)O)ccc4c3cc2OC)cc1 (configuration not stated) [Palomid 529] — within error, 1.12 ± 0.092
- O=C(Nc1c[nH]nc1-c1nc2ccc(CN3CCOCC3)cc2[nH]1)NC1CC1 — lower, 0.566 ± 0.1
